Compound activity as filed in PubChem.
U2OS ROS induce: cancer cell ROS induction. U2OS ROS induction, H2DCF-DA fluorescence. ROS induction (% of piperlongumine), % at 10 µM. 46,000 compounds, 2% hits; in the data active means ROS induction above about 79%, passing the limit was not always enough; inconclusive means no clear call, values can overlap the other calls;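 further: 0% = DMSO vehicle median and 100% = reference compound median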
NOMO-1 viab: STK33 inhibitor candidate reducing NOMO-1 cell viability | 37,000 compounds, 7.5% hits | inhibition, % (test concentration not listed) | NOMO-1 AML viability, CellTiter-Glo luminescence, 72 h; in the data active means inhibition above about 80%; inconclusive means no clear call, values can overlap the other calls
Active calls of the source: *; ? = inconclusive; nt = not tested or not shown. This excerpt belongs to a sample that is enriched for hits.

SMILES	U2OS ROS induce	NOMO-1 viab
O=C1/C(=C/c2ccco2)N=C(c2ccccc2)N1/N=C/c1ccc(F)cc1	13.6	27.0
CC(=O)O[C@@H]1CC2C(C)(C)[C@H](O)C[C@H](O)[C@]2(C)C2CC[C@@]3(C)[C@H](c4ccoc4)OC(=O)[C@H]4O[C@]43[C@@]21C (stereo partly drawn)	64.5	26.9
CCCN1CCC2(CC1)C(C#N)=C(S)NC(=O)C2C#N (stereo not drawn)	13.9	27.0
COc1ccc(CC(=O)Sc2nc3ccccc3o2)cc1	10.0	nt
C[C@@H]1CN([C@H](C)CO)C(=O)Cc2cc(NS(=O)(=O)c3ccc(Cl)cc3)ccc2O[C@@H]1CN(C)C(=O)Nc1cccc2ccccc12	4.5	-1.5
COc1ccc(S(=O)(=O)Nc2ccc3c(c2)C(=O)N([C@@H](C)CO)C[C@@H](C)[C@@H](CN(C)Cc2ccc(Cl)c(Cl)c2)O3)cc1	52.1	113.9*
CCCc1cc(=O)oc2cc(OC(=O)/C=C/c3cccs3)ccc12	0.7	32.9
COc1ccc(CN(C)C[C@@H]2Oc3ccc(NC(=O)Nc4ccc(C(F)(F)F)cc4)cc3C(=O)N([C@@H](C)CO)C[C@@H]2C)cc1	-1.0	99.9*
Cc1cc(=O)oc2cc(OCC(=O)Nc3sc4c(c3C#N)CCC4)ccc12	-10.7	37.8
CCN(CC(=O)Nc1ccc(Cl)cc1C)S(=O)(=O)c1ccc(C)cc1	nt	-14.7
O=C1O[C@H](c2ccccc2)[C@H](c2ccccc2)N2[C@H]1[C@@H](C(=O)NC[C@H](O)c1ccccc1)[C@]1(C(=O)Nc3ccc(C#CC4(O)CCCCCC4)cc31)[C@H]2c1ccccc1OCCO	27.5	nt
CC1CCN(C(=O)c2ccc(-c3nn(C)c(=O)c4ccccc34)cc2)CC1	8.7	nt
O=C(CSc1n[nH]c(-c2ccco2)n1)N1c2ccccc2Sc2ccccc21	nt	32.7
C[C@@H]1CCCCO[C@@H](CN(C)S(=O)(=O)c2cn(C)cn2)[C@@H](C)CN([C@H](C)CO)C(=O)c2cc(NC(=O)C3CCCCC3)ccc2O1	126.1*	19.6
Cc1noc(C)c1NC(=O)Nc1cccc2c1O[C@@H](CN(C)S(=O)(=O)c1ccccc1)[C@H](C)CN([C@@H](C)CO)C2=O	-1.6	-7.4
CC(C)NC(=O)Nc1cccc2c1O[C@@H](CN(C)S(=O)(=O)c1ccccc1)[C@H](C)CN([C@H](C)CO)C2=O	-1.7	36.9
C[C@@H]1CCCCO[C@@H](CN(C)S(=O)(=O)c2ccccc2)[C@@H](C)CN([C@H](C)CO)C(=O)c2cc(NC(=O)c3ccccc3)ccc2O1	131.9*	36.2
COc1ccc(C(NC(C)=O)c2ccc3cccnc3c2O)cc1OC (stereo not drawn)	-20.1	106.9*
C[C@@H]1CN([C@H](C)CO)C(=O)c2cc(NC(=O)Nc3ccc(C(F)(F)F)cc3)ccc2O[C@H]1CN(C)Cc1ccncc1	12.7	-6.3
C=CCNC(=O)[C@@H]1[C@H]2C(=O)O[C@H](c3ccccc3)[C@H](c3ccccc3)N2[C@H](c2ccc(OCCO)cc2)[C@@]12C(=O)Nc1ccc(C#CC3(O)CCCCCC3)cc12	85.1*	nt
Cc1noc(C)c1NC(=O)Nc1cccc2c1O[C@@H](CN(C)S(C)(=O)=O)[C@@H](C)CN([C@@H](C)CO)C2=O	57.6	102.4*
Cc1ccc(S(=O)(=O)N(C)C[C@@H]2OCCCC[C@@H](C)Oc3ccc(NS(=O)(=O)c4ccc(Cl)cc4)cc3C(=O)N([C@H](C)CO)C[C@@H]2C)cc1	110.7*	52.2
COC(=O)c1nn(-c2ccccc2)c(=O)c2c(N)sc(C)c12	1.4	nt
COc1ccc(S(=O)(=O)N(C)C[C@@H]2Oc3ccc(NC(=O)Cc4ccccc4)cc3C(=O)N([C@@H](C)CO)C[C@@H]2C)cc1	3.0	10.3
COc1cccc2c1OC1(C)C(C(=O)Nc3ccc(C)cc3C)C2NC(=S)N1c1ccc(F)cc1 (stereo not drawn)	3.8	nt
SMILES	U2OS ROS induce	NOMO-1 viab
Cc1oc2c(c1C(=O)NCCc1ccccc1)C(=O)c1ccccc1C2=O	-11.3	32.2
Cc1cc(C(=O)Nc2cccc3c2O[C@H](CN(C)CC2CCCCC2)[C@H](C)CN([C@@H](C)CO)C3=O)n(C)n1	-4.9	40.6
COc1ccc(NC(=O)N(C)C[C@H]2Oc3ccc(NS(=O)(=O)c4ccc(OC)cc4)cc3CC(=O)N([C@@H](C)CO)C[C@H]2C)cc1	3.5	6.5
C[C@@H]1CN([C@@H](C)CO)C(=O)c2cc(NS(=O)(=O)c3ccccc3)ccc2O[C@H]1CN(C)Cc1ccc(-c2ccccc2)cc1	55.6	48.9
CCOC(=O)CNc1nnc(-c2ccccc2)c(-c2ccccc2)c1C#N	61.8	nt
CC(=O)c1cccc(NC(=O)Nc2nn(Cc3c(F)cccc3Cl)cc2Br)c1	-6.3	106.0*
N#CCCN(CCC#N)C(=O)c1cc(-c2ccccc2)nc2ccccc12	nt	17.3
COc1ccc(NC(=O)Nc2nn(Cc3c(F)cccc3Cl)cc2Cl)cc1OC	29.5	26.5
COc1ccc(NC(=O)CSc2ccccc2)cc1NC(=O)c1ccco1	nt	-9.4
COc1ccc(NC(=O)Nc2cccc3c2O[C@@H](CN(C)S(C)(=O)=O)[C@H](C)CN([C@@H](C)CO)C3=O)cc1	111.5*	-0.7
COc1ccc(NC(=O)Nc2ccc3c(c2)C(=O)N([C@H](C)CO)C[C@H](C)[C@H](CN(C)Cc2ccc(Cl)c(Cl)c2)O3)cc1	26.5	108.9*
Cc1ccc(NC(=O)CN(C)S(=O)(=O)c2ccc(C)cc2)cc1	nt	-5.5
CCn1c(SCC(=O)Nc2cccc(SC)c2)nnc1-c1ccccc1Cl	-1.0	35.2
C[C@H](CO)N1C[C@H](C)[C@H](CN(C)Cc2ccccc2)Oc2c(NC(=O)c3nc4ccccc4s3)cccc2C1=O	22.3	44.7
COc1ccc2cc3[n+](cc2c1OC)CCc1cc2c(cc1-3)OCO2	-4.4	110.0*
CCOC(NC(=O)Nc1ccc(Br)cc1)(C(F)(F)F)C(F)(F)F	54.8	108.5*
Cc1ccc([N+](=O)[O-])cc1NC(=O)c1cc(S(=O)(=O)N2CCOCC2)c(Cl)cc1Cl	1.5	36.9
CCC(C)c1ccc(NC(=O)c2ccc(N(CC)CC)cc2)cc1 (stereo not drawn)	54.0	119.9*
COc1ccc2c(c1)[C@@]1(C)CCC(=O)C[C@H]1CC2	-11.7	-4.4
O=C(COc1ccc(S(=O)(=O)N2CCOCC2)cc1)Nc1ccc(Cl)c(C(F)(F)F)c1	15.7	128.8*
C[C@H](CO)N1C[C@H](C)[C@H](CN(C)C(=O)Nc2ccc(-c3cccs3)cc2)OCc2cn(nn2)CCCC1=O	31.8	nt
COc1ccc(NC(=O)Nc2ccc3c(c2)CC(=O)N([C@H](C)CO)C[C@@H](C)[C@@H](CN(C)Cc2ccc(Cl)c(Cl)c2)O3)cc1	9.3	114.5*
C[C@@H]1CN([C@H](C)CO)C(=O)c2cc(NS(=O)(=O)c3cn(C)cn3)ccc2O[C@@H]1CN(C)C(=O)Nc1ccccc1	-4.4	-10.9
